SMILES strings stand for the structures. Activity calls are given as the source filed them. Entries that show only a call come without a potency. Calls come from the whole dose curve; as a rule, active = well fitted cell-killing curve with a large enough effect in the repeat runs; inconclusive = weak or mixed curves, or effect the other way; inactive = flat fitted curve, though single readings scatter.

The assay is described as follows: qHTS assay to identify small molecule HDAC inhibitors - cell viability counter screen (AID 1259365). Note: nearly all actives have a fitted effect of over 50% in size. To be noted: HCT-116 viability, CellTiter-Glo ATP luminescence, 2 h; series mostly up to 92.4 µM; activity change, negative = cytotoxicity: at the top concentration. From the text: U.S. Tox21 Program National Center for Advancing Translational Sciences [NCATS] NIH Chemical Genomics Center [NCGC] U.S. Environmental Protection Agency [EPA] National Institutes of Environmental Health Sciences [NIEHS] National Toxicology Program [NTP] U.S. Food and Drug Administration [FDA] Tox21 Assay Overview: Histone deacetylases (HDACs) are a group of epigenetic enzymes that regulate gene expression by histone deacetylation. HDACs are capable of introducing epigenetic modifications and such aberrations contribute to the onset and progression of several human diseases, thus making HDACs a popular therapeutic target. For identifying endogenous class I/II HDAC inhibitors a homogenous, luminogenic HDAC I/II cell based assay was used to measure the relative activity of class I and II HDACs from cells. Wild type HCT-116 cells were used to screen Tox21 compound libraries for identifying class I/II HDAC inhibitors.
Tox21 Assay Protocol Summary: HCT-116 cells were dispensed at 1,500 per well in 5uL of culture medium into white solid bottom 1536-well plates (Greiner Bio-One, Monroe, NC) using a Multidrop Combi (Thermo Scientific, Waltham, MA) dispenser. The assay plates were incubated at 37 C and 5% CO2 for an overnight, and then 23nL of compounds dissolved in DMSO and positive control were transferred using a Pintool station (Wako, San Diego, CA). The assay plates were incubated at 37C and 5% CO2 for 2hr. After compound treatment, 4uL of CellTiter-Glo reagent (Promega Corporation, Madison, WI) was added to each well of the assay plates using Flying Reagent Dispenser (FRD, Aurora Discovery, San Diego, CA) and incubated the assay plates at room temperature for 30min. The luminescence signal was quantified using a ViewLux plate reader (Perkin Elmer, Shelton, CT).
Consider `O=NN(c1ccccc1)c1ccccc1`, for which the Potency result is “inactive”.

For `N#CC(c1ccccc1)c1ccccc1`, the Potency entry was “inactive”. Still for that read-out and setting: the result for `CC(C)COC(=O)c1ccccc1C(=O)OCC(C)C` reads “inactive”; that for `Cc1cccc(N=Nc2ccc(N(C)C)cc2)c1`, “inactive”. Take `N#Cc1nn(-c2c(Cl)cc(C(F)(F)F)cc2Cl)c(N)c1S(=O)C(F)(F)F` (stereo not given): the Potency result was “inactive”. Still for that read-out and setting: the entry for `CCC/C=N/O` is “inactive”; for `O=C(O)CF` it is “inactive”; for `CCCCCCCCCc1ccc(O)cc1` it is “inactive”.

With `Clc1ccc(C(Cl)(Cl)Cl)cc1`, the Potency result was “inactive”.

As for `Cl`, the Potency entry was “inactive”. Regarding `ClCc1ccccn1`, the Potency result is “inactive”. In the case of `Nc1ccc2ccccc2c1`, the Potency result is “inactive”. As to `CC1CC(=O)O1` (stereo not given), the Potency result was “inactive”. For `COc1ccc(O)c(C(C)(C)C)c1`, the Potency entry was “inactive”.

In the case of `O=[N+]([O-])c1ccc(Nc2ccccc2)cc1`, the Potency result is “inactive”.

In the case of `Oc1ccc(Cl)cc1Cc1ccccc1`, the Potency entry is “inactive”.

As to `COP(=O)(NC(C)=O)SC` (stereo not given), the Potency entry is “inactive”. For the compound `CC(C)(c1ccccc1)c1ccc(O)cc1`, the Potency entry is “inactive”. Take `Cc1cc(Cl)ccc1N=CN(C)C`: the Potency entry was “inactive”. Regarding `OC(c1ccc(Cl)cc1)(c1cncnc1)c1ccccc1Cl` (stereo not given), the Potency entry is “inactive”. On the same count and under the same terms, the entry for `ClC(Cl)(Cl)c1ccccc1` is “inactive”. On the same count and under the same terms, the result for `O=NN1CCOCC1` reads “inactive”.

As to `Brc1ccc(Br)cc1`, the Potency result is “inactive”. On to `ClCC(Cl)CCl`, for which the Potency entry is “inactive”. The same measure, in the same setting: the entry for `CCOS(=O)(=O)OCC` is “inactive”; for `CCCCOC(=O)COC(=O)c1ccccc1C(=O)OCCCC` it is “inactive”. `N#Cc1c(Cl)c(Cl)c(Cl)c(C#N)c1Cl`: the “activity change, negative = cytotoxicity” value was 24.8% (inactive). As to `CCCCC(C#N)(Cn1cncn1)c1ccc(Cl)cc1` (stereo not given), the Potency result is “inactive”. Still for that read-out and setting: the result for `CCOP(=S)(OCC)OP(=S)(OCC)OCC` reads “inactive”; that for `C=C(C)C#N`, “inactive”; that for `CSc1nc(NC(C)C)nc(NC(C)C)n1`, “inactive”. Regarding `CC(C)(C#N)N=NC(C)(C)C#N`, the Potency result was “inactive”. On to `Cc1ccc(N=CN(C)C=Nc2ccc(C)cc2C)c(C)c1`, for which the Potency entry is “inactive”.

As for `C[N+](C)(C)CC(=O)O`, the Potency result is “inactive”. Same read-out and setting: the entry for `CC[n+]1c(-c2ccccc2)c2cc(N)ccc2c2ccc(N)cc21` is “inactive”.

As to `N#CCCCCC#N`, the Potency result was “inactive”.

Take `O=P(OCCCl)(OCCCl)OCCCl`: the Potency entry is “inactive”. As to `O=C1Nc2ccc(Cl)cc2C(c2ccccc2)=NC1O` (stereo not given), the Potency entry was “inactive”. On to `C[C@]12CC[C@H]3[C@@H](CCC4=CC(=O)CC[C@@H]43)[C@@H]1CC[C@@H]2O`, for which the Potency entry was “inactive”. On the same count and under the same terms, the result for `CCCCCCCCCCCCCl` reads “inactive”.

The values above are taken from PubChem BioAssay (Tox21).
